Shown are actives, neighbours in structure and some others; about 2.3% of the full set was active somewhere.
GLD-1 RNA inh – GLD-1-TGE RNA interaction inhibition (C. elegans). Q17339. purified GLD-1 + fluorescein TGE RNA, fluorescence polarization. inhibition, % at 5.96 µM. 0.44% of 320,000 active;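 active = percent inhibition above a per-plate cutoff, the plate mean of test compounds plus 3 SD, cut at about 30% in these data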
Mcl1-Noxa inh – disrupts binding of human Mcl-1 to Noxa peptide. inhibition, % at 21.7 µM. TR-FRET Mcl-1/Noxa peptide binding, 2 h. 1.5% of 220,000 active. Q07820. AID 1022;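 active = compounds that cut the protein-peptide binding signal by more than 50% relative to plate controls in a single-dose test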;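 note: His-tagged Mcl-1 with rhodamine Noxa BH3 peptide and terbium anti-His antibody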
Target sequence (Q07820 whole entry, looked up): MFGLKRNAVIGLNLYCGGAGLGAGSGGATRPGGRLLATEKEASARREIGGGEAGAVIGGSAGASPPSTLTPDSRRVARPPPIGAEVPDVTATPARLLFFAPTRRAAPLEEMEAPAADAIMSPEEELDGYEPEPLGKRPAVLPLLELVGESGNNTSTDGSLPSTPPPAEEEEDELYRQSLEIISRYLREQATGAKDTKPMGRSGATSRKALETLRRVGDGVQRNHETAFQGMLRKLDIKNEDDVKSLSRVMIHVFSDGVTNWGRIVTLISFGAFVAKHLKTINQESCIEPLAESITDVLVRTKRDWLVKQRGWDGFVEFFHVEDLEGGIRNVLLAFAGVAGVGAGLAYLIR
Mcl1-Bid inh – disrupts binding of human Mcl-1 to Bid peptide; Q07820; TR-FRET Mcl-1/Bid-Dy647 peptide binding, 1536-well; inhibition, % at 21.7 µM; 0.97% of 220,000 active;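 active = compounds that cut the binding signal by more than half at the single screening dose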;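 note: His-tagged Mcl-1 with europium anti-His antibody binding Bid BH3 peptide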
Mcl-1 Bim block – disrupts Bim peptide binding to human Mcl-1; AID 1009; Bead-based flow cytometry, Bim peptide-Mcl-1 binding; inhibition, % at 10 µM; 0.1% of 190,000 active; in the data active = inhibition above about 40%
MCL1-BIM inh – inhibitors of human MCL1 binding to BIM-BH3 peptide. GST-MCL1 / FITC-Bim-BH3 fluorescence polarization. 0.68% of 320,000 active. inhibition, % at 10.9 µM;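 active = inhibition above the mean inhibition of all tested compounds plus 3 SD, set per campaign, cut at about 40% in these data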;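 note: higher means more loss of mP so more displacement of Bim peptide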
Bcl-xL primary – inhibitors of human Bcl-xL. inhibition, % at 10.9 µM. Q07817. GST-Bcl-xL / FITC-Bim BH3 peptide fluorescence polarization. 0.7% of 320,000 active;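 active = inhibition above the mean of all tested compounds plus 3 SD, cutoff set per campaign, cut at about 30% in these data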;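 note: inhibitors lower millipolarization by displacing the labeled peptide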
Target sequence (Q07817 whole entry, looked up): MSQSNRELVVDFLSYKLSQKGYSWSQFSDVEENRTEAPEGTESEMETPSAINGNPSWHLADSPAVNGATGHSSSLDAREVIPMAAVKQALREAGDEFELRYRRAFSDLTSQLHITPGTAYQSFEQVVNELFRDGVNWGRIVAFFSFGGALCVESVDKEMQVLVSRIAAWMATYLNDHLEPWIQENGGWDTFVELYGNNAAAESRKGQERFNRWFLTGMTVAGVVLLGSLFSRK
Large screens that a line does not name were inactive.

CC1(C)CC(=O)C/C(=N\NC(=S)NCc2ccccc2)C1	none
COc1ccc2c3c([nH]c2c1)C1CC2C(CC(O)C(OC)C2C(=O)O)CN1CC3 (centres undefined)	MCL1-BIM inh 41, Bcl-xL primary 40 (no result: Mcl-1 Bim block)
O=C1N(c2ccccc2)CCN1c1ccccc1	none (no result: Mcl1-Noxa inh, Mcl1-Bid inh, Mcl-1 Bim block)
O=C(Nc1ccc(S(=O)(=O)Nc2ncccn2)cc1)c1ccc2ncsc2c1	Mcl1-Noxa inh 60, Mcl1-Bid inh 90 (no result: Mcl-1 Bim block)
O=C(CCS(=O)(=O)c1ccccc1)Nc1ccc(-c2nc3ccccc3s2)c(O)c1	Bcl-xL primary 36
O=C(c1cccc(Cl)c1)N1CCN(Cc2ccccc2F)CC1	Mcl1-Bid inh 69.3
CSc1ccc(C(=O)C2CCCN(C(=O)c3nonc3C)C2)cc1 (centres undefined)	none (no result: Mcl1-Noxa inh, Mcl1-Bid inh, Mcl-1 Bim block)
CCCC[n+]1ccc(-c2nc3ccc([N+](=O)[O-])cc3[nH]2)cc1	none
Cc1ccc2[nH]c(=O)c(C(c3nnnn3CC3CCCO3)N3CCc4ccccc4C3)cc2c1 (centres undefined)	none
CN1CCC(N(C)C(=O)CNC(=O)c2ccc(C(C)(C)C)cc2)CC1	Mcl1-Noxa inh 58
CCn1c(=S)[nH]c2sc3c(c2c1=O)CCCC3	none (no result: Mcl1-Noxa inh, Mcl1-Bid inh, Mcl-1 Bim block)
Cc1ccc(C(=O)Nc2ccc(N3CCCC3)cc2)cc1	Mcl1-Noxa inh 78
CCN(c1ccc(NC(=O)CN2C(=O)NC3(CCOc4ccccc43)C2=O)cc1)C(C)C (centres undefined)	Mcl1-Noxa inh 66
O=C(CN1CCN(CCN2C(=O)c3cccc4cccc(c34)C2=O)CC1)c1ccc(F)cc1	Mcl1-Bid inh 97.8
Cc1cc(Cl)ccc1N=c1ssnc1Cl	none
CCCc1cc(=O)[nH]c(SCC(=O)N2c3ccccc3CC2C)n1 (centres undefined)	none (no result: Mcl1-Noxa inh, Mcl1-Bid inh, Mcl-1 Bim block, MCL1-BIM inh, Bcl-xL primary)
Cc1cccc(N=C2NC(=O)/C(=C/C=C/c3ccco3)S2)c1C	Mcl1-Noxa inh 114, Mcl1-Bid inh 92
CCc1cccc(CC)c1NC(=S)N1CCn2cccc2C1c1cccnc1 (centres undefined)	Mcl1-Bid inh 75
C=C(C)COc1ccc(-c2n[nH]c(C)c2-c2ccc(OC)c(OC)c2)c(O)c1	none (no result: Mcl-1 Bim block)
COc1ccccc1NC(=O)COc1cc(Br)c(CNCCCN2CCOCC2)cc1OC	Mcl1-Bid inh 89.0
CCN1CCN(CC(=O)c2c[nH]c3ccc(C)cc23)CC1	Mcl-1 Bim block 59.0
CCCSC1=N/C(=C\C=C\c2ccco2)C(=O)S1	Mcl1-Noxa inh 76.5
Cc1ccc(-c2cc(C(=O)Nc3ccccc3C)c3ccccc3n2)o1	Mcl1-Noxa inh 65.7
CSc1ncccc1C(=O)OCC(=O)N(CC(C)C)c1c(N)n(Cc2ccccc2)c(=O)[nH]c1=O	none (no result: Mcl1-Noxa inh, Mcl1-Bid inh, Mcl-1 Bim block)
COc1ccc(N2CCN(C(=O)c3ccc4c(c3)OCO4)CC2)cc1	Mcl1-Bid inh 86
COc1ccc(/C=N/Nc2nn3cnnc3c3ccccc23)cc1	Mcl1-Noxa inh 57.1 (no result: Mcl-1 Bim block)
Cc1ccc(C(=O)N2CCCCC2)cc1NC1=C(Cl)C(=O)N(Cc2ccccc2)C1=O	none (no result: Mcl1-Noxa inh, Mcl1-Bid inh, Mcl-1 Bim block)
C=CCN1C(=O)/C(=C\C=C2\N(C)c3ccccc3C2(C)C)SC1=S	none
c1ccc(Cn2c[n+](Cc3ccccc3)c3ccccc32)cc1	none (no result: Mcl1-Noxa inh, Mcl1-Bid inh, Mcl-1 Bim block)
CN(C)CCCNc1oc(-c2ccccc2)nc1C#N	Mcl1-Noxa inh 53
COc1ccc(CN2CCNC(=O)C2CC(=O)N(C)CCC2CCOCC2)c(OC)c1 (centres undefined)	none (no result: Mcl1-Noxa inh, Mcl1-Bid inh, Mcl-1 Bim block)
COc1ccc(/C=C(\C#N)c2nc3ccc(C)cc3[nH]2)cc1Oc1ccc(C(F)(F)F)cc1[N+](=O)[O-]	none
CCN(c1ccc(NC(=O)c2ccc(Cl)nc2)cc1)C(C)C	Mcl1-Noxa inh 79.1
COc1cc(C(=O)Nc2ccc(N(C)C)cc2)c([N+](=O)[O-])cc1OC	Mcl1-Noxa inh 69
COc1cc(C(C)=O)ccc1OCC(=O)OCCCOC(=O)COc1ccc(C(C)=O)cc1OC	none (no result: Mcl1-Noxa inh, Mcl1-Bid inh, Mcl-1 Bim block)
Cc1cccc(NC(=O)CN2C(=O)S/C(=C\c3ccc(O)c([N+](=O)[O-])c3)C2=O)c1	none
N#CC1=C(N)OC2=C(CC/C2=C\c2ccccc2)C1c1ccccc1 (centres undefined)	GLD-1 RNA inh 41
COc1cc(/C=N/NC(=O)c2ccccc2)ccc1O	none
Cc1cc(=O)[nH]c(N/N=C/C2=C(N3CCOCC3)C(=C\c3ccc(Cl)cc3)/CC2)n1	Mcl1-Noxa inh 56
O=C(O)c1ccccc1N/N=C/C1=C(N2CCOCC2)C(=C\c2ccccc2)/CC1	Mcl1-Noxa inh 63 (no result: Mcl-1 Bim block)
CCC(C)N(C(=O)CSc1nnc(C)n1C)C1CCS(=O)(=O)C1 (centres undefined)	none (no result: Mcl1-Noxa inh, Mcl1-Bid inh, Mcl-1 Bim block)
Cc1ccc(C2NC(=O)NC(O)(C(F)(F)F)C2C(=O)c2cccs2)o1 (centres undefined)	none
O=C(CN1CCCc2ccccc21)NC(=O)NCc1ccccc1	none (no result: Mcl-1 Bim block)
O=C(Cn1nnc(-c2ccccc2NC(=O)c2cccs2)n1)Nc1ccccc1	Mcl1-Bid inh 87
O=C1ON=C(c2ccc(Cl)cc2)/C1=C/c1ccc(O)cc1	Mcl1-Noxa inh 66
O=C(Nc1cccc(S(=O)(=O)NC2=NCCC2)c1)c1cnc(Cl)c(Cl)c1	none (no result: Mcl1-Noxa inh, Mcl1-Bid inh, Mcl-1 Bim block)
Cc1ccc(S(=O)(=O)N2CCOCC(=O)NCCOCCNC(=O)COCC2)cc1	none (no result: GLD-1 RNA inh, MCL1-BIM inh, Bcl-xL primary)
CCn1c(CNC(=O)c2cccc(C)c2)nnc1SCC(=O)Nc1nnc(C)s1	none (no result: Mcl1-Noxa inh, Mcl1-Bid inh, Mcl-1 Bim block)
CCOC(=O)C1=C(c2ccccc2)NC(=O)NC1c1ccc(N(C)C)cc1 (centres undefined)	Mcl1-Noxa inh 61
COc1ccc(C2C3=C(CCCC3=O)N(CC(=O)O)C3=C2C(=O)CCC3)cc1Cl	none (no result: Mcl1-Noxa inh, Mcl1-Bid inh, Mcl-1 Bim block)
CCN(CC)CC(=O)Nc1cc(N(C)C)nc2ccccc12	none (no result: Mcl-1 Bim block)
CCOc1cccc(C2C(C(=O)c3ccc(C)o3)=C(O)C(=O)N2Cc2ccncc2)c1 (centres undefined)	none
CC(OC(=O)CSc1ccc([N+](=O)[O-])cc1)C(=O)NC1CC1 (centres undefined)	none (no result: Mcl1-Noxa inh, Mcl1-Bid inh, Mcl-1 Bim block)
CCN(CC)c1ccc(Nc2nc(N3CCOCC3)c3ccccc3n2)cc1	Mcl1-Noxa inh 54.1
COC(=O)CSc1nnc(CNc2nc(-c3ccccc3)cs2)n1C	none
Cc1cc(C(=O)OCC(=O)NC(C)C)c2ccccc2n1	none (no result: Mcl-1 Bim block)
C/C(=N\NC(=O)c1cccc(O)c1)c1cccc(NC(=O)c2ccc(F)cc2)c1	none (no result: Mcl1-Noxa inh, Mcl1-Bid inh, Mcl-1 Bim block)
CC1(c2ccccc2)NC(=O)N(CC(=O)Nc2ccccc2C(=O)N2CCCCC2)C1=O (centres undefined)	none (no result: Mcl1-Noxa inh, Mcl1-Bid inh, Mcl-1 Bim block)
COc1ccc(NC(=O)CN(C)C(=O)C2CCCO2)cc1 (centres undefined)	none (no result: Mcl1-Noxa inh, Mcl1-Bid inh, Mcl-1 Bim block)
Cc1ccc2nc3nc(NCC4CCCO4)c(C(=O)NC4CCCC4)cc3c(=O)n2c1 (centres undefined)	none
CC(C)NC(=O)c1sc2nc(-c3cccs3)cc(-c3cccs3)c2c1N	Mcl1-Noxa inh 52
C=CCn1c(SCC(=O)Nc2ccc(N3CCOCC3)cc2)nc2ccccc2c1=O	none (no result: Mcl1-Noxa inh, Mcl1-Bid inh, Mcl-1 Bim block)
CC(Sc1nc(N2CCOCC2)c2c(c1C#N)CC(C)(C)OC2)C(=O)O (centres undefined)	Bcl-xL primary 31.3 (no result: Mcl1-Noxa inh, Mcl1-Bid inh, Mcl-1 Bim block)
Cc1cc(C)cc(N(C(C)C(=O)N2CCOCC2)S(C)(=O)=O)c1 (centres undefined)	Mcl1-Bid inh 53

Compound activity: PubChem BioAssay, several laboratories
